# Inconclusive results are not listed. Entries that show only a call come without a potency. The source made the active and inactive calls. Calls come from the whole dose curve.
# Assay: p53 small molecule agonists, cell-based qHTS assay with rat liver microsomes (AID 1963578)
# Conditions: HCT-116 p53RE-bla, beta-lactamase ratio, 16 h; series mostly up to 66 µM
# Text: U.S. Tox21 Program National Center for Advancing Translational Sciences [NCATS] Division of Preclinical Innovation [DPI] U.S. Environmental Protection Agency [EPA] National Institutes of Environmental Health Sciences [NIEHS] National Toxicology Program [NTP] U.S. Food and Drug Administration [FDA] Tox21 Assay Overview: p53, a tumor suppressor protein, is activated following cellular insult, including DNA damage and other cellular stresses. The activation of p53 regulates cell fate by inducing DNA repair, cell cycle arrest, apoptosis, or cellular senescence. The activation of p53, therefore, is a good indicator of DNA damage and other cellular stresses. […] The activation of the reporter gene under culture conditions can be detected by fluorescence intensity. This cell line was used to screen the Tox21 10K compound library in the condition of presence of rat liver microsomes and to identify agonists that activate the p53 signaling pathway after in vitro metabolic activation (Ooka et al., Archive of Toxicology 96:1975-1987, 2022).
# Tox21 Assay Protocol Summary: The p53RE-bla cells were dispensed at 4,000cells/3ul/well in 1536-well black-clear bottom plates. After the assay plates were incubated at 37 C, 5% CO2 incubator for 5 hours, 23 nL of compounds dissolved in DMSO, positive controls or DMSO only was transferred to the assay plate. Following compound addition, 3 uL of rat liver microsomes (Molecular Toxicology, Boone, NC) at final concentration of 0.5 mg/mL and 1uL of Beta-Nicotinamide adenine dinucleotide 2-phosphate (NADPH) at final concentration of 0.5 mg/mL were transferred to the assay plate. The plates were incubated at 37 C for 16 hours. 1 uL of LiveBLAzer detection mixture was added to each well and the plates were incubated at room temperature in the dark for 2 h.
row,Compound,Potency
1,CCCCCCCCOC(=O)CCCCCCCCC(=O)OCCCCCCCC,inactive
2,NCCNCCNCCN,inactive
3,C=CCOc1cc(Cl)ccc1C(=O)NCCN(CC)CC,inactive
4,CC(Cl)COP(=O)(OCC(C)Cl)OCC(C)Cl (stereo not given),inactive
5,OCc1ccccc1O,inactive
6,CCCCCC1CCC(=O)O1 (stereo not given),inactive
7,C=C(C)C(=O)OC(C)C,inactive
8,COCc1ccc(COC)cc1,inactive
9,N#CCC(=O)O,inactive
10,CC(C)CCCCCCc1ccc(O)cc1,inactive
11,N#Cc1cc(NC(=O)C(=O)O)c(Cl)c(NC(=O)C(=O)O)c1,inactive
12,CC1CCc2nccnc21 (stereo not given),inactive
13,O=C(O)c1ccccc1OP(=O)(O)O,inactive
14,NC(=O)Nc1ccccc1,inactive
15,O=C(O)C(=O)Nc1cccc(-c2nn[nH]n2)c1,inactive
16,CCN(CC)C(=O)C1CN2CCc3cc(OC)c(OC)cc3C2CC1OC(C)=O (stereo not given),inactive
17,CCC(COC(=O)CCS)(COC(=O)CCS)COC(=O)CCS,inactive
18,CCC(=O)CC,inactive
19,NC(=O)c1cccc([N+](=O)[O-])c1,inactive
20,CC(C)(O)Cc1ccccc1,inactive

row,Compound,Potency
1,OCC1CCC(CO)CC1 (stereo not given),inactive
2,CC(C)(C)OCC1CO1 (stereo not given),inactive
3,COc1ccc(NC(C)=O)cc1,inactive
4,O=C1CCC(=O)N1,inactive
5,C=CC(C)(O)CC/C=C(\C)CC (stereo not given),inactive
6,O=Cc1cccc([N+](=O)[O-])c1,inactive
7,O=Cc1ccc(Cl)cc1,inactive
8,CC1(C)CO[C@@H](CC(=O)O)CN1,inactive
9,O=C(Oc1ccccc1)c1ccc(O)cc1,inactive
10,NC(=O)NNC(N)=O,inactive
11,CCCCCC(=O)O[C@]1(C(C)=O)CC[C@H]2[C@@H]3CCC4=CC(=O)CC[C@]4(C)[C@H]3CC[C@@]21C,inactive
12,C=CCCCCCCCCC(=O)OCCCC,inactive
13,CC(C)C(=O)c1c(C(C)C)nn2ccccc12,inactive
14,O=C(O)C[C@H](NC(=O)OCc1ccccc1)C(=O)O,inactive
15,C1=CCC2CC=CC2C1 (stereo not given),inactive
16,O=C[C@H](O)[C@@H](O)[C@H](O)[C@H](O)CO,inactive
17,COc1ccc(C)cc1,inactive
18,CCCCc1ccc2cccc(S(=O)(=O)O)c2c1,inactive
19,Nc1cc(C(Cl)=C(Cl)Cl)c(S(N)(=O)=O)cc1S(N)(=O)=O,inactive
20,CC(C)(C)c1ccc(S)cc1,inactive
